Screening results deposited in PubChem by several laboratories.
hgDAF12 agonist: activates the H. glycines DAF-12 receptor ligand-binding domain; HEK293 GAL4-hgDAF12 UAS-luciferase reporter, agonist luminescence; normalized to butyrate control; actives 1.8% (n = 370,000); activation, % at 6.8 µM;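 active means activation above a cutoff set at the mean of all screened compounds plus 3 SD, cut at about 10% in these data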;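 further: 0% = DMSO wells and 100% = sodium butyrate wells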
ssDAF12 agonist: activates DAF-12 receptor from parasite S. stercoralis; activation, % at 6.8 µM; HEK293 ssDAF-12/GRIP1 lit1-tk-luc reporter, luminescence; % of 3 µM dafachronic acid response; actives 1% (n = 370,000);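 active means activation above the mean over all tested compounds plus 3 SD, cut at about 0.9% in these data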;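 further: 0% = DMSO-only wells and 100% = 3 µM delta7-dafachronic acid wells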
DAX1 inh-1: inhibitors of DAX1 repression of SF-1 activated StAR promoter; HEK293T StAR-luciferase reporter, SF-1/DAX-1 repression relief; AID 652010; inhibition, % at 6.8 µM; actives 1.1% (n = 370,000);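 active means inhibition above the mean over all tested compounds plus 3 SD, cut at about 3.6% in these data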;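 further: 0% = DAX-1 cells with DMSO and 100% = cells lacking DAX-1 with DMSO; higher inhibition means more luminescence from relief of DAX-1 repression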
NR1D1 modulator: modulators of human Rev-erb alpha DNA binding; P20393; Rev-erbα–FITC-DNA binding, fluorescence polarization, 90 min; activity, % at 10 µM; actives 0.79% (n = 370,000); AID 1259318;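 active means activity above about 14%, limit read from the data; passing the limit was not always enough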;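 further: 0% = DMSO wells with 35 nM protein and 100% = DMSO wells with 750 nM protein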
Target sequence (P20393 whole entry, looked up): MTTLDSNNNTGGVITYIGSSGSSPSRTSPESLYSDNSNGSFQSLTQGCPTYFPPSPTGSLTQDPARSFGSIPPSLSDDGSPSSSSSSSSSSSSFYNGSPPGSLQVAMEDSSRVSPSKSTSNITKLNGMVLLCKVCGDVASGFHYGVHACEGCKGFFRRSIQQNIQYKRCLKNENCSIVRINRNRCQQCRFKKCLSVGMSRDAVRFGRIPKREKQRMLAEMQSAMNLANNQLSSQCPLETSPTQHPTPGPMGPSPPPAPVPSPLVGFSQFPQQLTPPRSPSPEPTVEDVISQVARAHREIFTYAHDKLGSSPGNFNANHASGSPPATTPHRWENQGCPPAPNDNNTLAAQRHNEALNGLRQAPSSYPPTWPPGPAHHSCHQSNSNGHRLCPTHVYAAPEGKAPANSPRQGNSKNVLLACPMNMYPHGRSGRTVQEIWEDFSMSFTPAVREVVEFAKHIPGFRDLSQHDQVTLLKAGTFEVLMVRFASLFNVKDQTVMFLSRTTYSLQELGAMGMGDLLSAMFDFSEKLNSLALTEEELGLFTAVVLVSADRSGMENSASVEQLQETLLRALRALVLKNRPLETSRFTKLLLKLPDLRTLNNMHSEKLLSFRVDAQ
DAX1 inh-2: inhibitors of human orphan nuclear receptor DAX1 (NR0B1). actives 0.99% (n = 340,000). AID 504766. inhibition, % at 6.75 µM. HEK293 Gal4-DAX1 luciferase reporter, luminescence. P51843;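 active means inhibition above the mean over all tested compounds plus 3 SD, cut at about 4.2% in these data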;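 further: 0% = DAX1-transfected cells with DMSO and 100% = empty-vector control cells with DMSO; inhibition shows as a rise in luminescence from relieved DAX1 repression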
hcDAF12 agonist: H. contortus DAF-12 activation, primary screen; actives 1.4% (n = 370,000); HEK293 hcDAF-12 lit1-tk-luc reporter, luminescence; 0% DMSO, 100% Δ7-dafachronic acid; activation, % at 6.8 µM; AID 652067;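 active means activation above the mean of all tested compounds plus 3 SD, cut at about 5.5% in these data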;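 further: 100% = response to 3 µM Δ7-dafachronic acid high control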
* hit, by the source's call; . = not tested or not shown. Rows were chosen to be rich in hits. Some 4.8% of all compounds tested hit in one or more screens of this group.

SMILES | hgDAF12 agonist | ssDAF12 agonist | DAX1 inh-1 | NR1D1 modulator | DAX1 inh-2 | hcDAF12 agonist
O=c1c(C=NCc2ccccc2)c(NCc2ccccc2)nc2ccccn12 | -1 | -1 | -1 | -2 | 4.5* | 0
CC(C)c1ccc(NC(=O)O[C@H]2CC[C@@]34CCCN3C(=O)CCC[C@H]4[C@H]2C)cc1 | -4 | -2 | . | -1 | . | -4
CNc1nc(N)c([N+](=O)[O-])c(Nc2cccc(Br)c2)n1 | -1 | -1 | . | -2 | . | 1
CCCc1ccc(-c2cc(NC(=O)Cc3c[nH]c4ccccc34)ccc2Nc2cccnc2)cc1 | 2 | 0 | -1 | -1 | . | 2
O=C(O)c1ccc(S(=O)(=O)c2ccc3c(c2)C(=O)N(NC(=O)c2ccccc2)C3=O)cc1 | 12* | -1 | 2 | -1 | 1 | 1
COc1ccc(-c2ccc(-c3nnn(CC(C)=O)n3)cc2)cc1 | 8 | -1 | 0 | -4 | 0 | 2
COc1cc(/C=N/NC(=O)c2ccoc2C)ccc1O | 10* | 0 | 1 | 4 | 3 | 2
NC1=[N+](Cc2ccccc2)C[C@H]2C(=C3CCCC[C@H]3n3c(=O)n(-c4ccccc4)c(=O)n32)N1 | 0 | -1 | -2 | -6 | . | -1
O=C1CN(c2ccccc2)C(=S)N1C(=O)c1ccccc1 | 11* | 1 | 2 | -1 | 5.8* | 5.7*
CC(=O)NC(=S)Nc1ccccc1C(=O)NC1CCCCC1 | 3 | 3.9* | 1 | 0 | 0 | -1
Cc1cccc(N2C(=O)c3cccc(Oc4ccc(Cl)cc4)c3C2=O)c1 | 4 | -1 | 0 | 4 | 5.2* | -2
O=C(NCc1cccs1)C1C2C=CC3(CN(Cc4ccccc4)C(=O)C13)O2 (stereo not given) | -1 | -1 | 0 | -9 | . | 1
COc1ccccc1NC(=O)/C=C\c1ccco1 | 3 | 0 | 0 | 0 | 1 | 5.6*
C[C@@H]1ON(C)[C@H]2C[C@H]3c4[nH]c5ccccc5c4CCN3C[C@@H]12 | -1 | 1.4* | 0 | 0 | 3 | 3
CCOC(=O)C(=CNNc1c(C)csc1C(=O)OC)C(=O)OCC | -1 | 0 | 0 | 3 | 1 | 6.3*
COc1ccc(CC(=O)Nc2cccc(-c3cn4ccccc4n3)c2)cc1 | 1 | -2 | 0 | 2 | 5.4* | 0
Cc1cccc(C2NC(=O)c3c(sc(C)c3C)N2)c1O (stereo not given) | 2 | 1.4* | 0 | 2 | 1 | 4
COc1ccc(-c2cc(C(=O)NC(C)C)no2)cc1 | 10* | -1 | 2 | 5 | 1 | 4
Cc1ccc(OCC(=O)Nc2ccc(C(=O)Nc3ccccc3C(=O)O)cc2)cc1C | 11* | 0 | 2 | -2 | -1 | 0
O=C(CCC(=O)CCN1CCCCC1)CCN1CCCCC1 | 3 | 0 | 0 | 3 | 2 | 1
CCOC(=O)N1CCN(C(=O)C[C@H]2C[C@@]3(C(=O)OC)C(=C[C@H](C(C)(C)C)O[C@@H]3C)N(Cc3ccco3)C2=O)CC1 | 0 | -1 | 1 | -4 | . | -1
Clc1cnc2nc(SC/C=C/c3ccccc3)[nH]c2c1 | 1 | -1 | -1 | -1 | . | 1
COc1ccc2nc3c(cc2c1)c(NC(=O)c1cccs1)nn3CC(C)C | -4 | -2 | -2 | 1 | -2 | -3
Cc1c(C(=O)Nc2nccs2)oc2ccc(F)cc12 | 9 | 1.6* | 2 | 0 | 2 | 6.3*
C[C@@H](/C=C/C(=O)OC(C)(C)C)Sc1ccc(C(C)(C)C)cc1 | 0 | -2 | 0 | -7 | . | -2
SMILES | hgDAF12 agonist | ssDAF12 agonist | DAX1 inh-1 | NR1D1 modulator | DAX1 inh-2 | hcDAF12 agonist
O=[N+]([O-])c1ncccc1OCc1ccc(Br)cc1F | 11* | 0 | 0 | 1 | 0 | 1
Cc1ccc2c(C)c(C(=O)Nc3nnc(C)s3)oc2c1 | 0 | -1 | 0 | 3 | 1 | -1
Fc1ccc(-c2nc3c4ccccc4ccn3c2Cc2ccccc2)cc1 | 2 | 1.6* | -1 | -1 | 1 | 2
Cc1ccc(C)c(NCc2n[nH]c(=S)n2-c2ccccc2)c1 | -2 | -1 | 0 | -2 | 0 | 0
COc1ccccc1NS(=O)(=O)c1cc(NC(=O)c2[nH]c(C)c(C(C)=O)c2C)ccc1N1CCOCC1 | -9 | -1 | 4.0* | 7 | 1 | 4
COC(=O)[C@]12CCCCC=C1N(Cc1ccc3c(c1)OCO3)C(=O)[C@H](CC(=O)NCC13CC4CC(CC(C4)C1)C3)C2 | -2 | -1 | 1 | 0 | . | 0
c1ccc2[nH]c(NN=C3CCCCCC3)nc2c1 | 2 | 0 | 1 | -3 | 1 | 5
Nc1nc(CSc2ncn(-c3ccccc3)n2)cs1 | . | . | . | 1 | 2 | .
CCOc1ccc(NC(=O)Cc2cccc3ccccc23)c([N+](=O)[O-])c1 | -3 | 6.7* | -1 | 2 | -1 | -1
S=c1[nH]cnc2sc(Nc3ccccc3)nc12 | 5 | 0 | 0 | 7 | 1 | 5.8*
Clc1ccc(SCc2cn3ccccc3n2)cc1 | 12* | -1 | 1 | 0 | 2 | 2
CC(C)C[C@H](NC(=O)N1CCOCC1)C(=O)N1CCC[C@H]1C(=O)NCc1ccccc1 | 3 | 0 | -1 | 2 | . | 0
CCOC(=O)c1sc2nc(C)n(N)c(=O)c2c1C | 6 | -1 | 0 | -6 | -1 | 0
O=C(CC1C(=O)NCCN1Cc1cccc(C(F)(F)F)c1)NCCCOc1cccnc1 (stereo not given) | -1 | -2 | 0 | 0 | 1 | 0
CCCc1cc(C(=O)Nc2nnc(C)s2)cs1 | 11* | 0 | 3 | -5 | 2 | 3
Nc1ccccc1Nc1cc(-c2ccccc2)[nH]n1 | 10 | -1 | 2 | 0 | 1 | 6.0*
COc1ccc(OC)c2c1sc(=NC(=O)C(C)(C)C)n2C | 0 | -1 | 0 | -1 | 0 | 0
C/C(=N\OCc1ccc(C#N)cc1)c1ccccc1 | 11* | -1 | 0 | 4 | 4 | 1
COc1ccc2nc(SCc3ccccc3C)nc(C)c2c1 | 2 | 0 | 0 | 12 | -1 | -2
COC(=O)c1cc(-c2cc(Cl)cc(Cl)c2)c(=O)n2c1CCC2 | -1 | -1 | -1 | 11 | . | 0
O=C(NCc1ccc(C(=O)N2CCCC2)cc1)c1cccc(Br)c1 | 1 | -1 | 0 | -3 | . | 1
COc1ccc(C2C(C(=O)Nc3ccc(F)cc3F)CCC(=O)N2c2ccc(OC)cc2)cc1 (stereo not given) | 2 | 0 | -1 | -6 | . | -1
O=C(N/N=C1\CCCc2oc(C(=O)O)cc21)c1ccccc1 | 11* | 1.7* | 1 | 6 | 0 | 2
COC(=O)[C@]12C[C@H](CC(=O)NCCCCc3ccccc3)C(=O)N(Cc3ccccc3)C1=C[C@H](C(C)C)O[C@@H]2C1CC1 | -2 | -1 | 1 | 10 | . | -1
CC1(C)S[C@@H]2C(NC(=O)[C@@H](N)c3ccc(O)cc3)C(=O)N2[C@H]1C(=O)O (stereo not given in full) | . | . | . | -5 | . | .
O=C(CCc1ccccc1)N[C@H]1[C@H](OC(=O)c2cnccn2)CCC[C@]12C(=O)N(Cc1ccccc1)c1ccccc12 | -1 | -1 | 0 | 8 | . | 0
